From PubChem BioAssay (EPA / NIEHS)
Inconclusive results are not listed. The source made the active and inactive calls. Rule for the calls: active = hit-call score of the fitted dose curve at least 0.9, where 1 is the maximum; inconclusive = response in the unintended direction; inactive = score below 0.9.

Molecular target: Cellular tumor antigen p53 (Homo sapiens) (UniProt P04637)
Assay: TOX21_p53_BLA_p5_ratio: Tox21 HCT-116 p53 Agonism Beta-lactamase Assay, Ratio, Phase 5 (AID 2283599)
Procedure, shortened: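 Beta-lactamase reporter ratio (blue 460 nm over green 530 nm, 405 nm excitation) after 2 h CCF4-AM loading, in HCT-116 cells exposed 16 h at 37 C to compounds pinned at 217-fold dilution. Increases relative to DMSO baseline scored.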

Cellular tumor antigen p53 (Homo sapiens), sequence (P04637 whole entry, looked up): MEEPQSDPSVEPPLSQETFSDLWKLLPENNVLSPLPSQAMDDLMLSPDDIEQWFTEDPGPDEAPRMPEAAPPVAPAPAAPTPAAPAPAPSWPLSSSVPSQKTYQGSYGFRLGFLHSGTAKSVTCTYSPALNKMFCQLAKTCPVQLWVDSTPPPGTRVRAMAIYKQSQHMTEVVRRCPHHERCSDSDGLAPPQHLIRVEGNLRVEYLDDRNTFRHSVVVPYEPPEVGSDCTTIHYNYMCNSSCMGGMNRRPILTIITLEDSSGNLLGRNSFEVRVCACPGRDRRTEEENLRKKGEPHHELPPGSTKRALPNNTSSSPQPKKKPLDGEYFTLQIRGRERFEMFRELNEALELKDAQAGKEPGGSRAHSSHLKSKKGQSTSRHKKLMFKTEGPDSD

Row | SMILES | outcome
1 | N#CSCc1ccccc1 | inactive
2 | NC(=S)C(N)=S | inactive
3 | CC(C)(C)C(=O)C(Cl)Cl | inactive
4 | CC(N)Cc1ccc(O)cc1 (configuration not stated) | inactive
5 | C=C[C@H]1CN2CC[C@H]1C[C@H]2[C@H](OC(=O)OCC)c1ccnc2ccc(OC)cc12 | inactive
6 | CCCCC1C(=O)NC(=O)N(C2CCCCC2)C1=O (configuration not stated) | inactive
7 | Cc1ccccc1-n1c(CF)nc2ccc(N)cc2c1=O | inactive
8 | O=C1CC(=O)NC(=O)N1 | inactive
9 | CC[N+]1(C)CCCC(OC(=O)C(O)(c2ccccc2)c2ccccc2)C1 (configuration not stated) | inactive
10 | C=CCBr | inactive
11 | Nc1ccccc1-c1ccccc1 | inactive
12 | CCC(=O)O[C@@](Cc1ccccc1)(c1ccccc1)[C@@H](C)CN(C)C | inactive
13 | O=C([O-])c1ccccn1.O=C([O-])c1ccccn1.O=C([O-])c1ccccn1.[Cr+3] | inactive
14 | Cc1ncc2n1-c1ccc(Cl)cc1C(c1ccccc1F)=NC2 | inactive
15 | CC(Cc1ccc2c(c1)OCO2)NO (configuration not stated) | inactive
16 | CC(C)(C#N)C(C)(C)C#N | inactive
17 | CC(=O)O[C@H]1CC[C@H]2[C@@H]3CCC4=CC(=O)CCC4=C3C=C[C@]12C | inactive
18 | Clc1ccc(C(Cl)(Cl)Cl)cc1Cl | inactive
19 | NC(=S)c1c(Cl)cccc1Cl | inactive
20 | C1CCNCC1 | inactive
21 | CCC1COC(Cn2cncn2)(c2ccc(Cl)cc2Cl)O1 (configuration not stated) | inactive
22 | c1cc2c(c(NC3=NCCN3)c1)CCCC2 | inactive
23 | O=C1C(=O)c2cccc3cccc1c23 | inactive
24 | O=[N+]([O-])c1cccc2cccnc12 | inactive
25 | CC(C)=CCN1CC[C@]2(C)c3cc(O)ccc3C[C@H]1[C@H]2C | inactive
26 | C1CS1 | inactive

Tested on: not listed separately
Assay: TOX21_p53_BLA_p5_viability: Viability Assessment in the Tox21 HCT-116 p53 Agonism Beta-lactamase Assay, Phase 5 (AID 2283600)
Procedure, shortened: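 Compounds, pinned from DMSO at 217-fold dilution, were left on the cells for 16 h. The viability endpoint was ATP content measured by CellTiter-Glo luminescence, where falling signal reflects cytotoxicity.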

Row | SMILES | outcome
27 | N#CC(Cl)(Cl)Cl | inactive
28 | NC(=S)C(N)=S | inactive
29 | C=CCN1CC[C@]23CCCC[C@H]2[C@H]1Cc1ccc(O)cc13 | inactive
30 | CC(N)Cc1ccc(O)cc1 (configuration not stated) | inactive
31 | C=C[C@H]1CN2CC[C@H]1C[C@H]2[C@H](OC(=O)OCC)c1ccnc2ccc(OC)cc12 | inactive
32 | CCCCC1C(=O)NC(=O)N(C2CCCCC2)C1=O (configuration not stated) | inactive
33 | [Cl-].[Cl-].[Sn+2] | inactive
34 | Cc1ccccc1-n1c(CF)nc2ccc(N)cc2c1=O | inactive
35 | CC1CC(CC2CCC(N)C(C)C2)CCC1N (configuration not stated) | inactive
36 | CC[N+]1(C)CCCC(OC(=O)C(O)(c2ccccc2)c2ccccc2)C1 (configuration not stated) | inactive
37 | Nc1n[nH]c(N)n1 | inactive
38 | C=CCCC#N | inactive
39 | CCC(=O)O[C@@](Cc1ccccc1)(c1ccccc1)[C@@H](C)CN(C)C | inactive
40 | CCCCCCC(=O)O[C@H]1CC[C@H]2[C@@H]3CC[C@H]4CC(=O)C=C(C)[C@]4(C)[C@H]3CC[C@]12C | inactive
41 | O=C([O-])c1ccccn1.O=C([O-])c1ccccn1.O=C([O-])c1ccccn1.[Cr+3] | inactive
42 | CN(C)c1ccc(N=Nc2ccccc2)cc1 | inactive
43 | CC(C)(C#N)C(C)(C)C#N | inactive
44 | Clc1ccc(C(Cl)(Cl)Cl)cc1Cl | inactive
45 | c1cc2c(c(NC3=NCCN3)c1)CCCC2 | inactive
46 | O=[N+]([O-])c1cccc2cccnc12 | inactive
47 | CC(C)=CCN1CC[C@]2(C)c3cc(O)ccc3C[C@H]1[C@H]2C | inactive
48 | CCCCCC[N+](=O)[O-] | inactive

Molecular target: Cellular tumor antigen p53 (Homo sapiens) (UniProt P04637)
Assay: TOX21_p53_BLA_p4_ratio: Tox21 HCT-116 p53 Agonism Beta-lactamase Assay, Ratio, Phase 4 (AID 2283601)
Procedure, shortened: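 Signal is the blue/green (460nm/530nm) ratio of cleaved versus uncleaved CCF4-AM substrate, read after 2 h substrate loading. Cells were HCT116 carrying the p53-responsive beta-lactamase reporter, dosed 16 h at 37C, 5% CO2; CellTiter-Glo measured in parallel.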

Row | SMILES | outcome | AC50
49 | N#CSCc1ccccc1 | inactive | –
50 | CC(C)c1c(CN(C)C(C)Cc2ccccc2)n(C)n(-c2ccccc2)c1=O (configuration not stated) | inactive | –
51 | C=CCN1CC[C@]23CCCC[C@H]2[C@H]1Cc1ccc(O)cc13 | inactive | –
52 | CC(C)(C)C(=O)C(Cl)Cl | inactive | –
53 | CC(N)Cc1ccc(O)cc1 (configuration not stated) | inactive | –
54 | C=C[C@H]1CN2CC[C@H]1C[C@H]2[C@H](OC(=O)OCC)c1ccnc2ccc(OC)cc12 | inactive | –
55 | CCCCC1C(=O)NC(=O)N(C2CCCCC2)C1=O (configuration not stated) | inactive | –
56 | O=C1CC(=O)NC(=O)N1 | inactive | –
57 | Nc1ccccc1-c1ccccc1 | inactive | –
58 | CCC(=O)O[C@@](Cc1ccccc1)(c1ccccc1)[C@@H](C)CN(C)C | inactive | –
59 | CCCCCCC(=O)O[C@H]1CC[C@H]2[C@@H]3CC[C@H]4CC(=O)C=C(C)[C@]4(C)[C@H]3CC[C@]12C | inactive | –
60 | O=C([O-])c1ccccn1.O=C([O-])c1ccccn1.O=C([O-])c1ccccn1.[Cr+3] | inactive | –
61 | Cc1ncc2n1-c1ccc(Cl)cc1C(c1ccccc1F)=NC2 | inactive | –
62 | CC(Cc1ccc2c(c1)OCO2)NO (configuration not stated) | inactive | –
63 | CC(C)(C#N)C(C)(C)C#N | inactive | –
64 | CC(=O)O[C@H]1CC[C@H]2[C@@H]3CCC4=CC(=O)CCC4=C3C=C[C@]12C | inactive | –
65 | Clc1ccc(C(Cl)(Cl)Cl)cc1Cl | inactive | –
66 | C[C@]12CC[C@H]3[C@@H](CCC4=CC(=O)CC[C@@H]43)[C@@H]1CC[C@@H]2OC(=O)CCc1ccccc1 | inactive | –
67 | NC(=S)c1c(Cl)cccc1Cl | inactive | –
68 | C1CCNCC1 | inactive | –
69 | c1cc2c(c(NC3=NCCN3)c1)CCCC2 | inactive | –
70 | O=C1C(=O)c2cccc3cccc1c23 | – | 9.63 µM (active)
71 | Clc1ccc(C(Cl)(Cl)Cl)c(Cl)c1 | inactive | –
72 | O=[N+]([O-])c1cccc2cccnc12 | inactive | –
